About 7,900 targets were measured; listed, in parts, are those with a hit and a random draw of the rest. About 0.6% of all pairs of compound and target were hits. A number with no mark means an inactive call.
Compound: NC1(c2ccc(-c3nc4ccn5c(=O)[nH]nc5c4cc3-c3ccccc3)cc2)CCC1
Experiment: log2 fold change, soluble protein after heating vs DMSO (PISA); higher = thermal stabilisation; K562 cells, 10 uM, 30 min; active = over 0.2 and 3.5 SD of the protein, either way, in both replicates (recomputed)
Procedure, shortened: (§1)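 For each measurement, 10 μM compound was applied for 30 min to K562 cells at 2×10^6 cells/mL. Aliquots were heated for 3 min across 48°C-58°C, pooled, and extracted in PBS with 0.5% NP-40 at 4°C; the supernatant after 21,000xg for 90 min was soluble protein. This was quantified by TMTpro 16plex LC-MS/MS with channel sums equalised, and thermal stability was reported relative to control samples from duplicates, on a log2 fold-change scale.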

Sequence of UniProt O14893 (O14893 whole entry, looked up): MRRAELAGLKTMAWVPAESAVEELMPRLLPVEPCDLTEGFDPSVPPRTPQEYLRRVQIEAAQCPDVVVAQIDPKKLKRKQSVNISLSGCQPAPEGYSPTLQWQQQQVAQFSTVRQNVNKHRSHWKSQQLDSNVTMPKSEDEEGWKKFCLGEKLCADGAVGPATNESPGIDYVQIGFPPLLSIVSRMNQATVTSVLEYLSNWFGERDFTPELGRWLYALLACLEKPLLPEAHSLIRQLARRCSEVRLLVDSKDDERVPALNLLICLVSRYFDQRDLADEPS
Sequence of UniProt Q92664 (Q92664 whole entry, looked up): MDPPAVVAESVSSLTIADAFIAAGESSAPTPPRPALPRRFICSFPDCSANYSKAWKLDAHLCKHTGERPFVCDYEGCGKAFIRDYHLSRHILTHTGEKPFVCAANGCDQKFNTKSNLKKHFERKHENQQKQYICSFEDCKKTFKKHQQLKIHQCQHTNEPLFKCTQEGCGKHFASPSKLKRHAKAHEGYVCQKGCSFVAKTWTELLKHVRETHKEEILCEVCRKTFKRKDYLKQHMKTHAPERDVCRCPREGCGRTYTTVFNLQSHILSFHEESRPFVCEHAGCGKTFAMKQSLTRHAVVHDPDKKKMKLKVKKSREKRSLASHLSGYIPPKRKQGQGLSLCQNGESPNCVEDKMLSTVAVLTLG
Sequence of UniProt Q70Z53 (Q70Z53 whole entry, looked up): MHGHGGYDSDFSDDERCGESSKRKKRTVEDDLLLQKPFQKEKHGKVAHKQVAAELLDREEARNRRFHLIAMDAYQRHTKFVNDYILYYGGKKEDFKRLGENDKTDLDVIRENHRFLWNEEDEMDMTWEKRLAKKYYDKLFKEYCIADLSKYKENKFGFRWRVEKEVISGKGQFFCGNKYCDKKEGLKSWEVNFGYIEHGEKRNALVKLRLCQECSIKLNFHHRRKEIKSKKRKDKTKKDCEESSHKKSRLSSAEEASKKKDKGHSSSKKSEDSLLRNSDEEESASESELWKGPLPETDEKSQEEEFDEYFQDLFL
Sequence of UniProt Q02790 (Q02790 whole entry, looked up): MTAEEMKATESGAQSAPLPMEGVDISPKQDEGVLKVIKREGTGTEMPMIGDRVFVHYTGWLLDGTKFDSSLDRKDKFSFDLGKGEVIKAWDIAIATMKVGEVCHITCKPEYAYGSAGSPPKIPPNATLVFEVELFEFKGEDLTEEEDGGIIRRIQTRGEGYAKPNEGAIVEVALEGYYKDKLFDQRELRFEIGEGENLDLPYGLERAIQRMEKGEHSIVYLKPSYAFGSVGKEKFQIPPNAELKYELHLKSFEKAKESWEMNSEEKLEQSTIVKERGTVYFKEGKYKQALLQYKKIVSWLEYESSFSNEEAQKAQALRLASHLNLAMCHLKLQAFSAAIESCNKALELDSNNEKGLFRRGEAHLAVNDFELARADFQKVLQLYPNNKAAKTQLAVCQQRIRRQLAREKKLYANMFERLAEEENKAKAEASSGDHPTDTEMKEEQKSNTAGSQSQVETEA
Sequence of UniProt P21695 (P21695 whole entry, looked up): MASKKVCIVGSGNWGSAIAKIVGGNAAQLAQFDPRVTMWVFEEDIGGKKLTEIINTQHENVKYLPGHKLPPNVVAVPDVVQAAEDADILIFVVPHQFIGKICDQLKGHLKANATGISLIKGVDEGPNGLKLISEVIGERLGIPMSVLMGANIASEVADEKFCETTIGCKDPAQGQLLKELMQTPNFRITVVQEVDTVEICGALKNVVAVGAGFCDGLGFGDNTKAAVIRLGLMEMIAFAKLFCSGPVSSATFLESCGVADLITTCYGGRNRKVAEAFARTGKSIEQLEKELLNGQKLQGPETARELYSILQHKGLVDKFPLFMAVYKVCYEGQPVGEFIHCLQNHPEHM
Sequence of UniProt Q9BVP2 (Q9BVP2 whole entry, looked up): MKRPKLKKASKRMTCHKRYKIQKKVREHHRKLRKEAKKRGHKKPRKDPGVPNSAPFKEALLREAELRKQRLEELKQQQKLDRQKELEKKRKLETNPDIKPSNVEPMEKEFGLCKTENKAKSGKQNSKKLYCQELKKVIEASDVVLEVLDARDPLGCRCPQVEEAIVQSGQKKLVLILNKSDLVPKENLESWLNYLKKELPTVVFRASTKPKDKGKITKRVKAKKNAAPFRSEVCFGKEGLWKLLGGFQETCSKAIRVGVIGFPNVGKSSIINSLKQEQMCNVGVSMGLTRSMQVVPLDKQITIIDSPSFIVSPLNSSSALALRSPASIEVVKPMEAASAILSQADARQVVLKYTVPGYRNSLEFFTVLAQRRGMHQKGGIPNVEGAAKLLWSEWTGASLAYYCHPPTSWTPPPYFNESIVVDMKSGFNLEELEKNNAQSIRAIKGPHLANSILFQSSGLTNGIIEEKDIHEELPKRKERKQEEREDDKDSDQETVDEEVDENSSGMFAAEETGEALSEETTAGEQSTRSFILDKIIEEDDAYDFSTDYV
Sequence of UniProt Q7Z4Q2 (Q7Z4Q2 whole entry, looked up): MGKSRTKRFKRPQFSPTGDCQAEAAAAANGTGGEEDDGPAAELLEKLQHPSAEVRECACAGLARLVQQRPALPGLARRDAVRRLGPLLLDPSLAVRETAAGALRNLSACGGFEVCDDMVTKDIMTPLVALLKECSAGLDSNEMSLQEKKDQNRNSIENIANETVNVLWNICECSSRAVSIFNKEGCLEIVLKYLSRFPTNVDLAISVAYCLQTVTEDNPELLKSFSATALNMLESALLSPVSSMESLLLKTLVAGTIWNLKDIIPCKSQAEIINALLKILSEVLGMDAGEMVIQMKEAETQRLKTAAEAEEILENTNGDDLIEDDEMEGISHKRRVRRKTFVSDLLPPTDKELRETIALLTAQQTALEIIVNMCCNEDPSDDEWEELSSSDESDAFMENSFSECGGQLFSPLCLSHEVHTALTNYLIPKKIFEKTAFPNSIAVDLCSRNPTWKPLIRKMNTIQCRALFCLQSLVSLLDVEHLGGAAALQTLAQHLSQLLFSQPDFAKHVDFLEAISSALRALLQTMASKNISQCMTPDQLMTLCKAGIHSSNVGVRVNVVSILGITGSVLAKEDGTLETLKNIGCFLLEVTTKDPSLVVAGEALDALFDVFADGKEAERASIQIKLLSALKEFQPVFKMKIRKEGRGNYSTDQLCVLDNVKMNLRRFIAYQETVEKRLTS
Sequence of UniProt P60520 (P60520 whole entry, looked up): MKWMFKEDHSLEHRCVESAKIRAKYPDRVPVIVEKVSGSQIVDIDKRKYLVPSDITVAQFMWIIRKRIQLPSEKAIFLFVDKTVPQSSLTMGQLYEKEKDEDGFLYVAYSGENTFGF
Sequence of UniProt P36915 (P36915 whole entry, looked up): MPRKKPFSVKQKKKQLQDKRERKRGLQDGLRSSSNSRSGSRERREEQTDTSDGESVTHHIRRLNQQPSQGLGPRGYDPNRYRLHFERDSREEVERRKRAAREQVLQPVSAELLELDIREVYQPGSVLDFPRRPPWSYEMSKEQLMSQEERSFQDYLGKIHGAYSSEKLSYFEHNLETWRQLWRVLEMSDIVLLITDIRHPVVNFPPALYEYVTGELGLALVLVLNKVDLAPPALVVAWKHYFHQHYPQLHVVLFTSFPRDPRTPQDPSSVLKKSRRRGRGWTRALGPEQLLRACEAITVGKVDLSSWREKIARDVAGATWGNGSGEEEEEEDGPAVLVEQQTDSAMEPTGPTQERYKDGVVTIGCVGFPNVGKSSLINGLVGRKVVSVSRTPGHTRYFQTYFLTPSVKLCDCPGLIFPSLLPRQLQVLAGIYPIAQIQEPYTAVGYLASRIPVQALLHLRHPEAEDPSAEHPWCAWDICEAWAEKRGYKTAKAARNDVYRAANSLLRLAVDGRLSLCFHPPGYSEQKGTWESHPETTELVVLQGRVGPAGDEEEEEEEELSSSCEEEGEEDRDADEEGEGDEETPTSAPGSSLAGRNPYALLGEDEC
Sequence of UniProt Q00688 (Q00688 whole entry, looked up): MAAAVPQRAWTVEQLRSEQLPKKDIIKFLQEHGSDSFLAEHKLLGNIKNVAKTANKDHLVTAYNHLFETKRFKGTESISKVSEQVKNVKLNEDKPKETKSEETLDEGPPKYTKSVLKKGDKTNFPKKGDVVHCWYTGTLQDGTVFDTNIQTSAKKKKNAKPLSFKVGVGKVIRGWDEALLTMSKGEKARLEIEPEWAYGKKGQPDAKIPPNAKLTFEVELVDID
Sequence of UniProt P52657 (P52657 whole entry, looked up): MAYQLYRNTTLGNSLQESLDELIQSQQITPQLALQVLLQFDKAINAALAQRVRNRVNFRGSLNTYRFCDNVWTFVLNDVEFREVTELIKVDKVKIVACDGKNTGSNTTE
Sequence of UniProt P07686 (P07686 whole entry, looked up): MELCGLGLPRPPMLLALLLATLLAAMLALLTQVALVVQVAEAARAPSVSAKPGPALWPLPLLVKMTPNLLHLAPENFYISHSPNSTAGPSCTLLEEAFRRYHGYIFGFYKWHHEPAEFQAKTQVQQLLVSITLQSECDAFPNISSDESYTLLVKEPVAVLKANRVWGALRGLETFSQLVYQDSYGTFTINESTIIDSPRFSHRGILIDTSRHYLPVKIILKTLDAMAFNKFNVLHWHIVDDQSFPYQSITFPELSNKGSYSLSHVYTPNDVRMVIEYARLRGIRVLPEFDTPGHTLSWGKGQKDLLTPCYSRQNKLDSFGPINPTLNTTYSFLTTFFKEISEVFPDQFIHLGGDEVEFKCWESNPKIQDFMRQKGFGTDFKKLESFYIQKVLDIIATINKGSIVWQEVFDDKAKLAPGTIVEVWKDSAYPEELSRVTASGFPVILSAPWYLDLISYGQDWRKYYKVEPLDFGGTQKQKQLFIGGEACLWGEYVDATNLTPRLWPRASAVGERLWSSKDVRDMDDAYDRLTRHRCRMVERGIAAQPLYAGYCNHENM
Sequence of UniProt Q8NB37 (Q8NB37 whole entry, looked up): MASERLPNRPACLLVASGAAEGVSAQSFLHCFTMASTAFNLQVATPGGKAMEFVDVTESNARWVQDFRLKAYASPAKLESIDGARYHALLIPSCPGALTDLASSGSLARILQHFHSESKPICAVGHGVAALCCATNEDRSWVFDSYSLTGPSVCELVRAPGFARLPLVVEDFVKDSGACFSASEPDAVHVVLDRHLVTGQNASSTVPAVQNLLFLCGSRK

| Target | log2 fold change |
| --- | --- |
| GABPA (UniProt Q06546) | -0.203 |
| FRA10AC1 isoform 3 (UniProt Q70Z53) | -0.121 |
| GINS2 (UniProt Q9Y248) | -0.024 |
| GNAS (UniProt Q5JWF2) | 0.002 |
| GYS1 (UniProt P13807) | 0.05 |
| HEXB (UniProt P07686) | -0.145 |
| HDAC1 (UniProt Q13547) | -0.017 |
| FKBP4 (UniProt Q02790) | -0.114 |
| GATD1 (UniProt Q8NB37) | -0.037 |
| GSTT1 (UniProt P30711) | 0.03 |
| HDAC10 (UniProt Q969S8) | -0.076 |
| GPD1 (UniProt P21695) | 0.059 |
| HDAC2 (UniProt Q92769) | -0.013 |
| FKBP3 (UniProt Q00688) | 0.02 |
| HDAC7 isoform 5 (UniProt Q8WUI4) | 0.188 |
| FBXO9 (UniProt Q9UK97) | -0.079 |
| GOPC (UniProt Q9HD26) | 0.15 |

| Target | log2 fold change |
| --- | --- |
| GNL3 (UniProt Q9BVP2) | -0.098 |
| GIGYF2 (UniProt Q6Y7W6) | -0.046 |
| GSTP1 (UniProt P09211) | -0.056 |
| GNL1 (UniProt P36915) | -0.114 |
| GTF3A (UniProt Q92664) | 0.046 |
| GEMIN2 (UniProt O14893) | 0.017 |
| FUT8 (UniProt Q9BYC5) | -0.107 |
| GLCCI1 (UniProt Q86VQ1) | -0.024 |
| FAT1 (UniProt Q14517) | 0 |
| GLRX3 (UniProt O76003) | -0.066 |
| IFRD1 (UniProt O00458) | -0.058 |
| IDI1 isoform 2 (UniProt Q13907) | -0.038 |
| HEATR3 (UniProt Q7Z4Q2) | -0.248 |
| GABARAPL2 (UniProt P60520) | -0.145 |
| GTPBP6 (UniProt O43824) | 0.017 |
| GCLM (UniProt P48507) | -0.088 |
| GTF2A2 (UniProt P52657) | -0.038 |

Compound: NCC(=O)Nc1ccc(-n2nc(C(F)(F)F)cc2-c2ccc3c(ccc4ccccc43)c2)cc1
Experiment: as above
Procedure, shortened: as §1

| Target | log2 fold change |
| --- | --- |
| GABPA (UniProt Q06546) | -0.042 |
| FRA10AC1 isoform 3 (UniProt Q70Z53) | -0.077 |
| GINS2 (UniProt Q9Y248) | 0.022 |
| GNAS (UniProt Q5JWF2) | -0.004 |
| GYS1 (UniProt P13807) | 0.091 |
| HEXB (UniProt P07686) | -0.034 |
| HDAC1 (UniProt Q13547) | 0.006 |
| FKBP4 (UniProt Q02790) | -0.053 |
| GATD1 (UniProt Q8NB37) | -0.013 |
| GSTT1 (UniProt P30711) | 0.08 |
| HDAC10 (UniProt Q969S8) | -0.033 |
| GPD1 (UniProt P21695) | -0.067 |
| HDAC2 (UniProt Q92769) | -0.039 |
| FKBP3 (UniProt Q00688) | 0.037 |
| HDAC7 isoform 5 (UniProt Q8WUI4) | -0.036 |
| FBXO9 (UniProt Q9UK97) | -0.112 |
| GOPC (UniProt Q9HD26) | -0.002 |
| GNL3 (UniProt Q9BVP2) | -0.088 |

| Target | log2 fold change |
| --- | --- |
| GIGYF2 (UniProt Q6Y7W6) | -0.079 |
| GSTP1 (UniProt P09211) | 0.001 |
| GNL1 (UniProt P36915) | -0.019 |
| GTF3A (UniProt Q92664) | -0.098 |
| GEMIN2 (UniProt O14893) | -0.116 |
| FUT8 (UniProt Q9BYC5) | -0.014 |
| GLCCI1 (UniProt Q86VQ1) | 0.102 |
| FAT1 (UniProt Q14517) | -0.075 |
| GLRX3 (UniProt O76003) | -0.042 |
| IFRD1 (UniProt O00458) | -0.009 |
| IDI1 isoform 2 (UniProt Q13907) | 0.024 |
| HEATR3 (UniProt Q7Z4Q2) | -0.103 |
| GABARAPL2 (UniProt P60520) | -0.079 |
| GTPBP6 (UniProt O43824) | -0.003 |
| GCLM (UniProt P48507) | -0.075 |
| GTF2A2 (UniProt P52657) | -0.008 |
| FASTKD1 (UniProt Q53R41) | 0.033 |

Compound: Nc1ccccc1NC(=O)c1ccc(CNC(=O)OCc2cccnc2)cc1 [entinostat]
Experiment: as above
Procedure, shortened: as §1

| Target | log2 fold change |
| --- | --- |
| GABPA (UniProt Q06546) | 0.108 |
| FRA10AC1 isoform 3 (UniProt Q70Z53) | 0.019 |
| GINS2 (UniProt Q9Y248) | 0.533 (active) |
| GNAS (UniProt Q5JWF2) | -0.058 |
| GYS1 (UniProt P13807) | -0.077 |
| HEXB (UniProt P07686) | 0.004 |
| FKBP4 (UniProt Q02790) | 0.039 |
| GATD1 (UniProt Q8NB37) | -0.084 |
| GPD1 (UniProt P21695) | -0.068 |
| FKBP3 (UniProt Q00688) | 0.016 |
| GOPC (UniProt Q9HD26) | -0.092 |
| GNL3 (UniProt Q9BVP2) | -0.069 |
| GIGYF2 (UniProt Q6Y7W6) | 0.024 |
| GSTP1 (UniProt P09211) | -0.006 |
| GNL1 (UniProt P36915) | 0.001 |
| GTF3A (UniProt Q92664) | -0.013 |
| GEMIN2 (UniProt O14893) | -0.055 |
| FUT8 (UniProt Q9BYC5) | 0.042 |
| GLCCI1 (UniProt Q86VQ1) | 0.056 |
| FAT1 (UniProt Q14517) | 0.015 |
| GLRX3 (UniProt O76003) | 0.022 |
| IFRD1 (UniProt O00458) | -0.08 |
| IDI1 isoform 2 (UniProt Q13907) | -0.03 |
| HEATR3 (UniProt Q7Z4Q2) | 0.052 |
| GABARAPL2 (UniProt P60520) | -0.011 |
| GTPBP6 (UniProt O43824) | -0.019 |
| GCLM (UniProt P48507) | 0.093 |
| GTF2A2 (UniProt P52657) | 0.03 |
| FASTKD1 (UniProt Q53R41) | -0.019 |
